Results filed as inconclusive are left out. A number with no mark means an inactive call. The source made the active and inactive calls. The call rests on the fitted dose curve; in most records, active means well fitted curve in the direction sought with a large enough effect; inconclusive means small, poorly fitted or top-dose-only effect, or another doubt; inactive means no such curve, though single readings can be large; an effect the other way counts as inactive or inconclusive.

Experimental findings from PubChem BioAssay (NCATS) are described below.

In assay [1] the target is Rap guanine nucleotide exchange factor 3 (Homo sapiens) (UniProt O95398). Kind of assay: Confirmatory qHTS for antagonist of cAMP-regulated guanine nucleotide exchange factor 3 (EPAC1) (AID 1645880). Further: nearly all actives have a fitted effect of over 55% in size. Further: potency means the concentration at half of the fitted maximal effect. The gist of the method: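 Released BODIPY-GDP fluoresces less than Rap1-bound BODIPY-GDP; the signal is followed at 480/540 nm at 5-min intervals over 30 min, after 5 min at room temperature. Reactions contain 100 nM EPAC1, 250 nM RAP1B-BODIPY-GDP and 50 uM GDP; results are normalized to ATA and DMSO.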
Rap guanine nucleotide exchange factor 3 (Homo sapiens), sequence (O95398 whole entry, looked up): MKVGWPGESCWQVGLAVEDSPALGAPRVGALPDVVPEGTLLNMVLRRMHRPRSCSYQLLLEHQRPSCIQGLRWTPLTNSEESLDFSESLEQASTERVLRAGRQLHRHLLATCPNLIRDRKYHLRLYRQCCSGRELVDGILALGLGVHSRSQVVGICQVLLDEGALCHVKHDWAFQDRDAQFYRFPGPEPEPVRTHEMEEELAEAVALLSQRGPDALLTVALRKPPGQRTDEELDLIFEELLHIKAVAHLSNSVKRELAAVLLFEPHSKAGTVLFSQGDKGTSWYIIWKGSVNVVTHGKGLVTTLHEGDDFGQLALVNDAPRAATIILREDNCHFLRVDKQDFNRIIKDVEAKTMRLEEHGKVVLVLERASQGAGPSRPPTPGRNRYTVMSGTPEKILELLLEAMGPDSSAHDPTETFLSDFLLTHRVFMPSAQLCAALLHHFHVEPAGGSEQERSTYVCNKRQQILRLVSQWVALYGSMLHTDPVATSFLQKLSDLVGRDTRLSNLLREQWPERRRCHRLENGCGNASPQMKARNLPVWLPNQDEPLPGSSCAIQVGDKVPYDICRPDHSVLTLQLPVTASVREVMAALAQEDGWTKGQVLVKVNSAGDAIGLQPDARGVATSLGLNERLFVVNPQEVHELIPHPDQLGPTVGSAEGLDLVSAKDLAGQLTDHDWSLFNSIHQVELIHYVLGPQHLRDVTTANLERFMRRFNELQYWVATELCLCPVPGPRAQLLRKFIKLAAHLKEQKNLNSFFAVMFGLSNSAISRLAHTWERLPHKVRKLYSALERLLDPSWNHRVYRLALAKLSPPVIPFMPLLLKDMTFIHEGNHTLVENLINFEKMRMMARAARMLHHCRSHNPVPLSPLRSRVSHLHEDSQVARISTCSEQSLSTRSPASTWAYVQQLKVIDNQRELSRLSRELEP
Background: qHTS replaces the single test concentration by a dilution series.

Assay [2] has the same target. Kind of assay: Confirmatory qHTS for agonist of cAMP-regulated guanine nucleotide exchange factor 3 (EPAC1) (AID 1645881). Further: nearly all actives have a fitted effect of over 75% in size. Further: potency means the concentration at half of the fitted maximal effect.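 On activation: EPAC1 catalysed release of BODIPY-GDP from Rap1B seen as fluorescence loss; 100% = effect of cAMP agonist control.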
Assay [3] has as its target Rap guanine nucleotide exchange factor 4 (Homo sapiens) (UniProt Q8WZA2). Kind of assay: Confirmatory qHTS for agonist of cAMP-regulated guanine nucleotide exchange factor 4 (EPAC2) (AID 1645884).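 Further: nucleotide exchange releases bodipy-GDP from Rap1 and this lowers its fluorescence; on the % scale 0 is the no-effect control and ±100 the full control effect; nearly all actives have a fitted effect of over 65% in size.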
For assay [4] the target is unchanged. Kind of assay: Confirmatory qHTS for antagonist of cAMP-regulated guanine nucleotide exchange factor 4 (EPAC2) (AID 1645885). Further: nearly all actives have a fitted effect of over 25% in size. Further: potency means the concentration at half of the fitted maximal effect. On activity change, negative = inhibition: on the % scale 0 is the no-effect control and ±100 the full control effect.
For assay [5], the target named is Rap guanine nucleotide exchange factor 3 (Homo sapiens) (UniProt O95398). Kind of assay: Counterscreen qHTS for antagonist of cAMP-regulated guanine nucleotide exchange factor 3 (EPAC1) (AID 1645888). Further: % of control where 0% means no effect. The gist of the method: (§1)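 Rap1B-BODIPY-GDP 250 nM + GDP 50 uM; cpds 7-pt, final 9.74 nM–152 uM (activator mode) or from 7.32 nM upwards (inhibitor mode); RT; FI 480/540 nm at 5 and 30 min, then ± cAMP, reread.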
For orientation: Counterscreens check selectivity or assay interference.

Assay [6] shares this target. Kind of assay: Counterscreen qHTS for agonist of cAMP-regulated guanine nucleotide exchange factor 3 (EPAC1) (AID 1645889). Further: nearly all actives have a fitted effect of over 40% in size. Further: potency means the concentration at half of the fitted maximal effect. On activation: % of control where 0% means no effect. The method, boiled down:
as §1

Rap guanine nucleotide exchange factor 4 (Homo sapiens), sequence (Q8WZA2 whole entry, looked up): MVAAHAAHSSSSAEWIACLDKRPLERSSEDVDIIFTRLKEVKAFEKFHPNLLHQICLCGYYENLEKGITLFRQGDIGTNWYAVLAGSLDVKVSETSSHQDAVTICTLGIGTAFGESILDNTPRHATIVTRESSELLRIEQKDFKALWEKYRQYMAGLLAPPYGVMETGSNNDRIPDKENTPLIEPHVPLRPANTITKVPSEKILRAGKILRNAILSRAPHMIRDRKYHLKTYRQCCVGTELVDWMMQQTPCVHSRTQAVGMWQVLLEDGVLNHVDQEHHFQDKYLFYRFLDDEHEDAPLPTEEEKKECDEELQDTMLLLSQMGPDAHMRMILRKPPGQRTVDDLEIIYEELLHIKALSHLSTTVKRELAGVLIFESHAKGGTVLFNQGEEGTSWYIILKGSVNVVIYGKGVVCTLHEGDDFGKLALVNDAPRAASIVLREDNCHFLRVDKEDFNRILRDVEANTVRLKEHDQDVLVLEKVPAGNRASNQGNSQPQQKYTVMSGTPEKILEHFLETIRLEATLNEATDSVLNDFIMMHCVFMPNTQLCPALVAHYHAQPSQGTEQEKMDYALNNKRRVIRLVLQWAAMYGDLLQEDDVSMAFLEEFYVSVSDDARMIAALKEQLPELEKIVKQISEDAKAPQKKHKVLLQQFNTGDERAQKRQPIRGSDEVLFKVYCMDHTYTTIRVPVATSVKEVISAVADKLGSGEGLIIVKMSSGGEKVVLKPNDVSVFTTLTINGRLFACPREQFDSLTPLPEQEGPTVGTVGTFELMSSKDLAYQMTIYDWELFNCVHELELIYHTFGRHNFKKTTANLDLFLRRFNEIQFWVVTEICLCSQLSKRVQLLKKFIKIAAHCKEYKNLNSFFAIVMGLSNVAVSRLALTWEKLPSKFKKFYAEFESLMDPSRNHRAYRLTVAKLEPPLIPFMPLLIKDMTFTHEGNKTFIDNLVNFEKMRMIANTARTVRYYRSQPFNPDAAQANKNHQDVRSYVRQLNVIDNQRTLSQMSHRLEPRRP

Consider `CC1(Cc2ccc(Cl)cc2)C(=O)Nc2ccc(-c3cccnc3)cc21` (stereo unspecified), for which the Potency entry in assay [1], in assay [2], in assay [3], in assay [4], in assay [5] and in assay [6] was “inactive” in each case.
On to `CC(C)(C)C(=O)Nc1ccc2nc(SCC(=O)N3CCc4ccccc43)sc2c1`, for which the Potency result in assay [1], in assay [2], in assay [3], in assay [4], in assay [5] and in assay [6] was “inactive” each time.
For `O=[N+]([O-])c1cc([N+](=O)[O-])c2oc(-c3ccccc3)c(Br)c2c1O`, the values for the Potency in assay [1] and in assay [4] were 2.69 µM (active) and 3.01 µM (active), respectively. In addition, the Potency result in assay [2], in assay [3], in assay [5] and in assay [6] was “inactive” in each case.
Take `O=C(COc1ccc(F)cc1)Nc1nccs1`: the Potency result in assay [1], in assay [2], in assay [3], in assay [4], in assay [5] and in assay [6] was “inactive” each time.
In the case of `Cn1cc(C(C[N+](=O)[O-])c2ccccc2)c2ccccc21` (stereo unspecified), the Potency entry in assay [1], in assay [2] and in assay [4] was “inactive” throughout. Besides, the activation in assay [3] was 0.148% [at 17.1 µM, percent relative to cAMP agonist control]; in assay [6], 13.8% [at 30.8 µM]. In addition, the activity change, negative = inhibition in assay [5] is -4.06% [at 30.8 µM].
As for `C#Cc1ccc([C@@H]2C=C(C(=O)NCc3nc4ccccc4[nH]3)O[C@H](OCC)[C@H]2CCCO)cc1`, the Potency entry in assay [1], in assay [2] and in assay [4] was “inactive” in each case. The activation in assay [3] is 7.11% [at 17.1 µM, percent relative to cAMP agonist control]; in assay [6], 30.9% [at 30.8 µM]. Also, the activity change, negative = inhibition in assay [5] was -6.31% [at 30.8 µM].
Turning to `COC(=O)c1cc2sc(C)cc2n1Cc1cccc(OC)c1`, the Potency entry in assay [1], in assay [2], in assay [3], in assay [4], in assay [5] and in assay [6] was “inactive” throughout.
As to `CCOC(=O)/C(C#N)=C/c1ccc(N2CCCCC2)cc1`, the Potency entry in assay [1] and in assay [4] was “inactive” in each case. Also, the Potency in assay [2] was 56.2 µM (active). In addition, the activation was 7.82% [at 17.1 µM, percent relative to cAMP agonist control] in assay [3] and 18.2% [at 30.8 µM] in assay [6]. In addition, the activity change, negative = inhibition in assay [5] was -1.56% [at 30.8 µM].
Regarding `Nc1nnc(-c2cccc(F)c2)s1`, the Potency result in assay [1], in assay [2], in assay [3], in assay [4], in assay [5] and in assay [6] was “inactive” in each case.
For the compound `COc1ccc2c(c1)C1=NN(/C(C)=C/C(C)=O)C(c3cccc(F)c3)C1CC2` (stereo unspecified), the Potency entry in assay [1], in assay [2] and in assay [4] was “inactive” each time. For the same compound, the activation in assay [3] is 0.819% [at 17.1 µM, percent relative to cAMP agonist control]; in assay [6] it was 8.14% [at 30.8 µM]. Besides, the activity change, negative = inhibition in assay [5] was -17.2% [at 30.8 µM].
Turning to `CC1=C(C(=O)NC2CCC(C)CC2)C2(CCC(C)CC2)OC1=O` (stereo unspecified), the Potency entry in assay [1], in assay [2] and in assay [4] was “inactive” in each case. Further, the activation was 1.07% [at 17.1 µM, percent relative to cAMP agonist control] in assay [3] and -0.546% [at 30.8 µM] in assay [6]. Also, in assay [5], the activity change, negative = inhibition was -11.5% [at 30.8 µM].
Regarding `COc1ccc(C(C)=O)cc1COc1ccc(F)cc1`, the Potency result in assay [1], in assay [2] and in assay [4] was “inactive” each time. The activation in assay [3] is 4.69% [at 17.1 µM, percent relative to cAMP agonist control]; in assay [6] it was 4.32% [at 30.8 µM]. For the same compound, the activity change, negative = inhibition in assay [5] was 5.38% [at 30.8 µM].
For `COC(=O)C(C)N(C(=O)c1ccc(Cl)cc1)c1c(C)cccc1C` (stereo unspecified), the Potency entry in assay [1], in assay [2], in assay [3], in assay [4], in assay [5] and in assay [6] was “inactive” throughout.
As for `Cc1ccc2nc(-c3ccccc3)cc(C(=O)N3CC(C)OC(C)C3)c2c1` (stereo unspecified), the Potency entry in assay [1], in assay [2], in assay [3], in assay [4], in assay [5] and in assay [6] was “inactive” throughout.
As for `c1ccc(-c2nc(C3CCCCC3)c3ccccc3n2)cc1`, the Potency result in assay [1], in assay [2] and in assay [4] was “inactive” each time. Besides, the activation in assay [3] is 3.01% [at 17.1 µM, percent relative to cAMP agonist control]; in assay [6], 34% [at 30.8 µM]. In addition, the activity change, negative = inhibition in assay [5] is -1.41% [at 30.8 µM].
Regarding `N#C/C(=C(/O)CCl)c1nc2c(s1)CCc1ccccc1-2`, the Potency in assay [1] was 6.75 µM (active). The Potency result in assay [2], in assay [3], in assay [4], in assay [5] and in assay [6] was “inactive” each time.
As to `COc1ccc(C(=O)Nc2cccc(/C=C(\CCC(=O)O)c3nc4ccccc4s3)c2)cc1`, the Potency in assay [1] was 21.3 µM (active). The Potency entry in assay [2], in assay [3], in assay [4], in assay [5] and in assay [6] was “inactive” throughout.
With `C[C@@H](NC(=O)C1(c2ccccc2)CCN(C(=O)OC(C)(C)C)CC1)C(=O)N[C@@H](C(=O)O)c1ccccc1`, the Potency in assay [1] and in assay [4] was 42.6 µM (active) in each case. Besides, the Potency entry in assay [2], in assay [3], in assay [5] and in assay [6] was “inactive” throughout.
With `O=C(NS(=O)(=O)c1ccc2ccc(S(=O)(=O)NCCSc3ccccc3)cc2c1)c1cccc2ccccc12`, the results for the Potency in assay [1] and in assay [4] were 42.6 µM (active) and 67.5 µM (active), respectively. The Potency result in assay [2], in assay [3], in assay [5] and in assay [6] was “inactive” each time.
With `O=C(Nc1ccc2nc(-c3ccc4nc[nH]c4c3)[nH]c2c1)c1cccs1`, the Potency result in assay [1], in assay [2] and in assay [4] was “inactive” in each case. Further, the activation in assay [3] was 3.61% [at 17.1 µM, percent relative to cAMP agonist control]; in assay [6], 15.6% [at 30.8 µM]. Further, the activity change, negative = inhibition in assay [5] is 8.72% [at 30.8 µM].
For `CN1CCS/C1=C/C=C1\SC(=S)N(CC(=O)O)C1=O`, the Potency result in assay [1] and in assay [4] was “inactive” each time. Moreover, the Potency is 50.1 µM (active) in assay [2] and 14.1 µM (active) in assay [6]. Also, in assay [3], the activation is 15.2% [at 17.1 µM, percent relative to cAMP agonist control]. Also, the activity change, negative = inhibition in assay [5] is 62.8% [at 30.8 µM].
